Common to all, as to assay: PBM binding z-score (relative to random genomic background probes); higher = stronger binding; sequences stand for … in GC…GCGATTGACAGCGTAGAATGAAGG
Test [1] deals with RARb homodimer (NR concentration 270 nM). The method in brief: (§1)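 Ligand-free nuclear receptor dimers were bound for 1 h to custom Agilent 4×180K protein-binding microarrays. Detection used antibodies against each partner (one per run). Binding z-scores rest on regression-normalized fluorescence, with random background probes as the reference.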
The subject of test [2] is RARg:RXRa (NR concentration 270 nM, RXRa partner concentration 90 nM). The method in brief:
as §1

The subject of test [3] is RARg homodimer (NR concentration 270 nM). The method in brief: as §1
The subject of test [4] is RXRa DBDmut IVT, anti-RXR (DBD mutation: RXRa K156A/R161A, NR concentration 90 nM). In outline: as §1
Test [5] concerns RXRa homodimer (NR concentration 180 nM). In outline:
as §1

Test [6] relates to THRa:RXRa (NR concentration 90 nM, RXRa partner concentration 90 nM). In outline: as §1
Test [7] deals with THRa homodimer (NR concentration 90 nM). In outline: as §1
For test [8], the system named is VDR homodimer (NR concentration 270 nM). The method in brief: as §1

As to CGAACTAGGTCATCCAGGACAATGAATACATTGA, the PBM binding z-score in test [1] came to 2.68; in test [2], 3.81; in test [3] it was 4.59; in test [4], 2.36; in test [5], 2.73; in test [6], 3.81. In addition, the results for the PBM binding z-score in test [7] and in test [8] were 2.22 and 2.27, respectively.
With TAGCCAAGGTCATGGGCCAGTATACCACGCGAAC, the PBM binding z-score in test [1] was determined as 4.04; in test [2], 6.18; in test [3], 6.1; in test [4], 1.93; in test [5], 6.11; in test [6] it was 3.89. Moreover, the values for the PBM binding z-score in test [7] and in test [8] were 2.68 and 2.65, respectively.
With ATATGTAGGTTAAGGGTCACTCAGGTTGGTTCGC, the PBM binding z-score in test [1] worked out at 4.35; in test [2], 4.99; in test [3] it was 4; in test [4] it was 1.82; in test [5], 6.33; in test [6], 3.59. For the same sequence, the PBM binding z-score in test [7] was 2.01; in test [8], 3.47.
For GCGACTGGGGCATCAGCAAGTTACCATAACTTAA, the PBM binding z-score in test [1] was -0.0103; in test [2], 0.142; in test [3], 0.0409; in test [4], -0.018; in test [5], 0.208; in test [6] it was -0.53. Moreover, the PBM binding z-score in test [7] was -0.605; in test [8], -0.296.
Regarding GCTAGTTGGTGAGTAAAAGGTCACACACCGGTCG, the PBM binding z-score came to 4.97 in test [1]; 4.87 in test [2]; 4.37 in test [3]; 0.235 in test [4]; 5.35 in test [5]; 3.48 in test [6]. The values for the PBM binding z-score in test [7] and in test [8] were 1.6 and 1.57, respectively.
As to ACTCGTAGGACAAAGGTCAGAGCTACGCCAGTGA, the PBM binding z-score in test [1] came to 4.29; in test [2] it was 5.58; in test [3], 4.82; in test [4], 1.14; in test [5] it was 5.3; in test [6] it was 2.92. Further, the PBM binding z-score in test [7] came to 0.244; in test [8] it was 0.657.
On to ACTAGCAGGTCAAGTTTGGGTCACTCAAACAAAG, for which the PBM binding z-score came to 4.03 in test [1]; 7.23 in test [2]; 5.73 in test [3]; 2.25 in test [4]; 4.85 in test [5]; 4.38 in test [6]. The PBM binding z-score in test [7] was 1.93; in test [8] it was 2.13.
In the case of TCTTGTAGATCAATAGTGGTTAAGAAAGTGCGCT, the PBM binding z-score in test [1] was -0.161; in test [2], -0.0273; in test [3] it was -0.193; in test [4], 0.933; in test [5], 0.198; in test [6] it was 0.0334. Moreover, the PBM binding z-score in test [7] was -0.033; in test [8] it was 0.464.
Turning to AGAATGAGGTTACCAAAGATCAGCGAAACGCTTG, the PBM binding z-score in test [1] was 0.525; in test [2] it was 2.03; in test [3], 1.45; in test [4], 1.07; in test [5], 2.44; in test [6], 2.73. The results for the PBM binding z-score in test [7] and in test [8] were 0.456 and 0.187, respectively.
Take ACTAGTTGGTCAGCTGAGGTCAAACACAATTCGG: the PBM binding z-score stood at 4.23 in test [1]; 4.33 in test [2]; 3.72 in test [3]; 1.72 in test [4]; 4.56 in test [5]; 4.9 in test [6]. For the same sequence, the PBM binding z-score in test [7] amounted to 4.87; in test [8], 3.66.
Consider CCTAGTTGGTCAGGAGGTCACACGCCGGATATGA, for which the PBM binding z-score in test [1] was 4.02; in test [2] it was 4.96; in test [3], 4.34; in test [4] it was 0.884; in test [5], 4.77; in test [6], 3.41. The PBM binding z-score came to 2.31 in test [7] and 2.95 in test [8].
As for GCTAGGAGGCCATTTGGGTCACTCAATGACGGGC, the PBM binding z-score in test [1] was 2.18; in test [2] it was 1.5; in test [3] it was 2.23; in test [4] it was 0.724; in test [5] it was 0.924; in test [6], 2.33. Further, the results for the PBM binding z-score in test [7] and in test [8] were 0.78 and 1.29, respectively.
Take GCGATTGGGGCAAAGCAGGTTACCATAAGGTTGG: the PBM binding z-score in test [1] was 1.1; in test [2], 0.454; in test [3], 0.635; in test [4] it was 0.0691; in test [5], 0.619; in test [6], 3.01. Further, the PBM binding z-score in test [7] came to 0.281; in test [8] it was 0.0482.
Take ATAGACAGGTGAGTGAAGGTAACTCAGCTGGACG: the PBM binding z-score is 0.264 in test [1]; 0.515 in test [2]; 0.582 in test [3]; -0.459 in test [4]; 0.665 in test [5]; 1.68 in test [6]. The PBM binding z-score is -0.333 in test [7] and -0.359 in test [8].
On to CCTCGGAGGACAGAAGGTCAGAACTGTCCGCTTT, for which the PBM binding z-score was 3.17 in test [1]; 2.9 in test [2]; 2.58 in test [3]; 0.39 in test [4]; 1.43 in test [5]; 1.85 in test [6]. Further, the PBM binding z-score is 0.203 in test [7] and 0.761 in test [8].

For the origin of these results see the supplement of paper PMC6555819.
